The panel holds about 83,000 compounds, 20% with a hit somewhere; the sample as a whole holds those more often.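 Step 1: grow cells in 96-well plates. Step 2: add test compound at a single concentration. Step 3: incubate 48 h. Step 4: record percent growth.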 The source made the active and inactive calls. The calls were made as follows: active = growth percent below 10; inactive = the rest.
What follows are compounds tested on MDA-MB-468 breast (assay: NCI-60 one-dose screen, 48 h (100 = growth as untreated, 0 = no growth, -100 = all killed)). Conditions: 10 µM unless noted.

Compound	growth
COc1ccc(/C(=N\N=C(N)N)c2ccc(Cl)cc2)cc1OC	52.8% (inactive)
N#CCCc1c[nH]c2ccccc12	94.5% (inactive)
Nc1ncnc2nc(Br)[nH]c12	102% (inactive)
Cc1cccc2c1NC(=O)[C@@]21[C@H](C(=O)c2ccccc2)[C@]2(C(=O)Nc3ccccc32)[C@H]2CCCN21	22.2% [100 µM] (inactive)
CC1(C)CC[C@]2(CO)CC[C@]3(C)[C@H](CC[C@@H]4[C@@]5(C)CC[C@H](O)C(C)(C)[C@@H]5CC[C@]43C)[C@H]2[C@H]1O	101% (inactive)
O=C(O)C1[S][Sb]([CH](C(=O)O)[CH](C(=O)O)[Sb]2[S]C(C(=O)O)C(C(=O)O)[S]2)[S]C1C(=O)O (stereo not given)	81.6% (inactive)
O=C(NCc1cn(Cc2cccc(Oc3ccccc3)c2)nn1)c1cccnc1NCc1ccc(Cl)cc1	17.3% (inactive)
CC1(C)CC[C@]2(CO)CC[C@]3(C)C(=CC[C@@H]4[C@@]5(C)CC[C@H](NCO)C(C)(C)[C@@H]5CC[C@]43C)[C@@H]2C1	-70.1% (active)
COC(=O)c1[nH]cnc1/N=N/N(C)CCO	87.2% (inactive)
N#C/C(=C\c1ccc2ccccc2c1)c1cc2ccccc2[nH]1	30.5% (inactive)
O=C(CC(O)c1ccccc1)Nc1ccccn1 (stereo not given)	119% (inactive)
COc1cc(/C=C\c2cc(/C=C\c3ccc(O)c(OC)c3)n(C(=O)CNc3ccccc3OC)n2)ccc1O	95.8% (inactive)
Cc1c(Cl)cccc1NC(=O)c1sc2nc3c(cc2c1N)COCC3	17.7% (inactive)
Cc1ccc(C2CC(c3nc(-c4ccc(Cl)cc4)oc3C)=NN2C(=O)c2ccncc2)cc1 (stereo not given)	97.8% (inactive)
COc1ccc(-c2nnc3c4[nH]cnc4ncn23)c(OC)c1	-16.2% (active)
C=C(C)COC(=O)c1ccccc1C(=O)OCC1(C)CO1 (stereo not given)	108% (inactive)
CN(C)C(=O)Nc1nc2cc(Cl)c(Cl)cc2[nH]1	-13.4% (active)
CCCCCCCCCCCCCCCC(=O)OC[C@@]1(O)C[C@@]23CC[C@@H]4C(C)(C)CCC[C@@]4(C)[C@@H]2CC[C@H]1C3	103% (inactive)
CCCCCCCCCCCCNC(=O)[C@H]1CSC(c2ccc(OC)c(F)c2)N1 (stereo not given in full)	-81.4% (active)
O=C(CCCCC[P+](c1ccccc1)(c1ccccc1)c1ccccc1)NC(COC(=O)C(Cl)Cl)(COC(=O)C(Cl)Cl)COC(=O)C(Cl)Cl	84.4% (inactive)

Compound	growth
O=C(/C=C/C=C/c1csc(Br)n1)NO	99.7% (inactive)
C/C(=C(/c1ccc(O)cc1)c1ccc(Cl)cc1)c1ccccc1	-71.9% (active)
COC1=C(OC)C(=O)C=CC1=O	105% (inactive)
COc1ccc(/C=C2\COc3ccc(O)cc3C2=O)cc1	85.7% (inactive)
O=C(CN1CCN(c2ccc(Cl)cc2)CC1)N1CCN(c2nnc(-c3ccc(Cl)cc3)c(-c3ccc(Cl)cc3)n2)CC1	87.5% (inactive)
Oc1c(CN2CCCC2)cc(CSCc2ccccc2)c2cccnc12	-33.1% (active)
CCOC(=O)c1nc2c3ccccc3cnn2c1C(=O)c1ccc(OC)cc1	105% (inactive)
c1csc(-c2cn3nc(-c4c[nH]c5ccccc45)sc3n2)c1	19.4% (inactive)
COc1ccc(Nc2[nH]n3c(=O)cc(C)nc3c2C(N)=O)c(OC)c1	97.3% (inactive)
Cc1cc(Cl)cc(NS(=O)(=O)c2ccc(-c3cnc(C4CC4)o3)cc2)c1	11.3% (inactive)
O=C(/C=C/c1c(-c2ccccc2)[nH]c2ccccc12)S(=O)(=O)c1ccccc1	18.7% (inactive)
N/C(=N\C(N)=N\c1nc2ccccc2s1)c1cccc(Cl)c1	110% (inactive)
CCN(CC)CCNc1nc2ccccc2c2c(=O)c3cc(Cl)ccc3sc12	56.2% (inactive)
CCOC(=O)Sc1ncnc2nc[nH]c12	75.3% (inactive)
CN(C)c1ccc(N=Nc2ccc3ccccc3c2)cc1	5.06% (active)
COc1ccc(/C=C2\N=C3SC=C(N)N3C2=O)cc1	-31.9% (active)
CCOC(=O)C1=C(C)NC(SCc2cc(=O)oc3ccc(F)cc23)=N[C@@H]1c1cccc2ccccc12	113% (inactive)
CCOC(=O)Cc1cc(Br)c(OCc2ccccc2)c(Br)c1	110% (inactive)
CC/C(=C(\c1ccccc1)c1ccc(OCCN(C)C)cc1)c1ccccc1	-13.3% (active)
C=C[C@@H]1C[C@@H]2Cc3ccccc3N1O2	97.8% (inactive)
